# PD-1 reverse act = activators reversing PD-1 mediated T-cell inhibition; primary human CD4 T cells, PD-L1 beads, CellTiter-Glo 96 h; AID 2316; 29,000 tested, under 10 active; activation, % (concentration not given with the values); call rule not given here;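 also: 0% = median vehicle wells and 100% = positive control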
# NOMO-1 viab = STK33 inhibitor candidate reducing NOMO-1 cell viability; NOMO-1 AML viability, CellTiter-Glo luminescence, 72 h; inhibition, % (concentration not given with the values); hit rate 7.5% among 37,000; AID 2330; in the data active = inhibition above about 80%; inconclusive = no clear call, values can overlap the other calls
# Shh pathway inh = blocks Sonic Hedgehog signaling; AID 2313; hit rate 2.1% among 22,000; Shh-LIGHT2 Gli-luciferase reporter, 30 h; inhibition, % (no concentration beside the values);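 active = mean inhibition across valid replicates above about 65%, limit read from the data; inconclusive = mean under the limit, yet half or more replicates past it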;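 also: pathway switched on by Shh-conditioned medium diluted 1 in 25 in low serum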
# MITF inhib = blocks MITF activity; TRPM1 promoter luciferase, luminescence, 24 h; inhibition, % (concentration not given with the values); hit rate 0.28% among 37,000; in the data active = inhibition above about 85%; inconclusive = no clear call, values can overlap the other calls; inactive = below about 68%;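 also: human melanocyte line stably carrying TRPM1 promoter luciferase reporter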
# Active calls of the source: *; ? = inconclusive; / = no result given; ! = a repeat was not active. In the library only some 7.9% were active in any assay of this set; here they are far more common.
SMILES,PD-1 reverse act,NOMO-1 viab,Shh pathway inh,MITF inhib
CC(=O)OC[C@H]1O[C@@H](Oc2cc(OC(C)=O)c3c(=O)cc(-c4ccc(OC(C)=O)cc4)oc3c2)[C@H](OC(C)=O)[C@@H](OC(C)=O)[C@@H]1OC(C)=O,/,63,65*,-18
c1ccc(N=C(Nc2ccccc2)Nc2ccccc2)cc1,-1,89*,-24,-8
Cn1c(=O)c2c(O)c(C=Nc3ccc(Cl)cc3)c(=O)n(C)c2n(C)c1=O,-1,2,-22,10
COc1cccc(S(=O)(=O)NCc2ccc(C(=O)Nc3ccc(Cl)cc3)cc2)c1,-1,17,/,42
O=C(COc1ccc(Br)cc1)NCC1CCCO1 (stereo unspecified),0,3,-8,-23
CCN(CC)CCC(=O)N1N=C(c2ccc(C)cc2)CC1c1ccc(OC)cc1 (stereo unspecified),1,27,-5,-1
CC(C)NC(=O)Nc1ccc2c(c1)CC(=O)N([C@@H](C)CO)C[C@H](C)[C@@H](CN(C)Cc1ccc(-c3ccccc3)cc1)O2,-2,18,-7,6
O=C(CN1C(=O)COc2ccc(Cl)cc21)N1CCCC1,1,-7,15,6
C[C@@H]1CN([C@@H](C)CO)C(=O)c2cccc(N(C)C)c2O[C@H]1CN(C)Cc1ccc(C(=O)Nc2ccccc2N)cc1,-2,90*,/,-5
O=C(CSc1ncn[nH]1)c1c[nH]c2ccccc12,/,19,/,-34
C[C@H](CO)N1C[C@H](C)[C@H](CN(C)Cc2ccc3c(c2)OCO3)Oc2ccc(NC(=O)CCC(F)(F)F)cc2C1=O,0,92*,-11,0
Cc1ccc([N+](=O)[O-])cc1N(CC(=O)Nc1ccc(I)cc1)S(C)(=O)=O,0,121*,/,10
O=C(N/N=C/c1ccc([N+](=O)[O-])o1)c1ccc(O)cc1,-7,140*,10,61
C[C@@H]1CCCCO[C@@H](CN(C)Cc2ccc(C(=O)Nc3ccccc3N)cc2)[C@@H](C)CN([C@H](C)CO)C(=O)c2cc(NC(=O)CCC(F)(F)F)ccc2O1,-1,127*,/,5
COc1ccc(NC(=O)Nc2ccc3c(c2)C(=O)N([C@@H](C)CO)C[C@@H](C)[C@@H](CN(C)Cc2ccc(C(F)(F)F)cc2)O3)cc1,0,?,/,34
Cc1ccc(-c2nn(CC(=O)Nc3ccc(C)cc3C)c(=O)c3ccccc23)cc1,-3,111*,/,12
C[C@H]1CN([C@@H](C)CO)C(=O)c2cc(NC(=O)Nc3ccccc3)ccc2O[C@@H]1CN(C)Cc1ccc(C(F)(F)F)cc1,1,?,7,11
COc1ccc(S(=O)(=O)Nc2ccc3c(c2)C(=O)N([C@H](C)CO)C[C@@H](C)[C@@H](CN(C)Cc2ccc(C(F)(F)F)cc2)O3)cc1,-1,108*,/,40
Cc1ccc(S(=O)(=O)Nc2cccc3c2O[C@@H](CN(C)Cc2ccc(C(=O)Nc4ccccc4N)cc2)[C@@H](C)CN([C@@H](C)CO)C3=O)cc1,-1,134*,/,30
COc1ccc(S(=O)(=O)N(C)CC(=O)N2CCOCC2)cc1OC,2,-20,/,-9
Oc1cc(C2CCCCC2)cc(C2CCCCC2)c1,-7,137*,/,40
O=C1C2=C(NC(=S)NC2c2ccccc2)c2ccccc21 (stereo unspecified),-11,114*,16,60
C=C(C(=O)O[C@H]1C[C@]2(C)C(C(C=O)CC[C@H]2O)[C@H]2OC(=O)C(=C)[C@H]12)C(O)CO (stereo partly specified),-12,104*,-8,-14
Cc1ccc(S(=O)(=O)Nc2ccc3c(c2)CC(=O)N([C@@H](C)CO)C[C@H](C)[C@@H](CN(C)Cc2ccc(Cl)c(Cl)c2)O3)cc1,1,128*,?,25
O=C(c1cccs1)N1c2ccccc2Sc2ccccc21,-1,48,/,17
SMILES,PD-1 reverse act,NOMO-1 viab,Shh pathway inh,MITF inhib
COc1ccccc1C(NC(C)=O)c1c(O)ccc2ccccc12 (stereo unspecified),-4,5,/,-7
C[C@@H]1CN([C@@H](C)CO)C(=O)c2cccc(NC(=O)CCCCCC(=O)Nc3ccccc3N)c2O[C@@H]1CN(C)Cc1ccc(Cl)c(Cl)c1,0,126*,/,39
C=C1C(=O)O[C@@H]2/C=C(\C)[C@@H](OC(=O)C(O)C(C)C)C/C=C(/C)C[C@@H](OC(=O)/C(=C/CO)CO)[C@@H]12 (stereo partly specified),-23,121*,-2,-5
C[C@@H]1CCCCO[C@@H](CN(C)CC2CCCCC2)[C@@H](C)CN([C@H](C)CO)C(=O)c2cc(NC(=O)Nc3cccc4ccccc34)ccc2O1,-11,112*,-10,-20
CC1(C)CC[C@]2(C(=O)O)CC[C@]3(C)C(=CCC4[C@@]5(C)CC[C@H](O[C@@H]6OC[C@H](O)[C@H](O)[C@H]6O)[C@@](C)(CO)C5CC[C@]43C)C2C1 (stereo partly specified),-8,120*,79*,16
Cc1cc2nc(Nc3nc4ccccc4c(=O)[nH]3)nc(C)c2cc1C,-4,127*,/,-10
CC1(C)CC[C@]2(C(=O)OC3OC(CO)C(O)C(O)C3O)CC[C@]3(C)C(=CCC4[C@@]5(C)CC[C@H](OC6OC(C(=O)O)C(O)C(O)C6O)C(CO)(CO)C5CC[C@]43C)[C@@H]2C1 (stereo partly specified),-3,120*,27,40
CC(Oc1ccc(Br)cc1)C(=O)Nc1ccccc1[N+](=O)[O-] (stereo unspecified),-1,-14,/,-12
C=C1CC[C@H]2[C@@](C)(CCC(O)[C@@]2(C)CO)[C@@H]1CCC1=CCOC1=O (stereo partly specified),1,5,-39,-6
C[C@H](CO)N1C[C@H](C)[C@H](CN(C)S(=O)(=O)c2ccccc2)Oc2c(NC(=O)Nc3ccc(C(F)(F)F)cc3)cccc2C1=O,0,29,-30,0
CC1=C(C(=O)OC(C)C)C(c2ccccc2[N+](=O)[O-])n2ncnc2N1 (stereo unspecified),/,4,/,-11
FC(F)(F)C1(C(F)(F)F)N=C(c2ccccc2)NC(c2ccccc2)=N1,-1,48,-3,11
C[C@@H]1CN([C@H](C)CO)C(=O)c2cccc(NC(=O)Nc3ccccc3)c2O[C@H]1CN(C)Cc1ccc(C(=O)O)cc1,/,-3,23,8
O[C@H]1[C@H]2c3cc4c(cc3CN3CCC(=C[C@@H]1O)[C@H]23)OCO4,-6,142*,83*,62
C=CCN1C(C(=O)c2ccccc2)=C(OC(=O)c2ccccc2)c2ccccc2S1(=O)=O,-6,108*,11,17
COc1cc(O)c(C(=O)/C=C/c2ccccc2)c(OC)c1,/,93*,21,-18
C[C@H]1CN([C@@H](C)CO)C(=O)c2cccc(NC(=O)C3CCCCC3)c2O[C@@H]1CN(C)Cc1ccc(Cl)c(Cl)c1,1,91*,38,9
O=C(Nc1ccccc1C(=O)O)OCC1c2ccccc2-c2ccccc21,6,18,-47,-25
C[C@H]1CN([C@@H](C)CO)C(=O)Cc2cc(NS(=O)(=O)c3ccc(F)cc3)ccc2O[C@H]1CN(C)Cc1ccc(-c2ccccc2)cc1,2,108*,-5,0
Cc1ccc(S(=O)(=O)Nc2ccc3c(c2)CC(=O)N([C@H](C)CO)C[C@@H](C)[C@@H](CN(C)Cc2ccccc2)O3)cc1,0,85*,-9,-3
O=C(CCN1C(=O)c2ccccc2S1(=O)=O)Nc1ccc(Oc2ccccc2)cc1,1,6,/,6
COc1ccc(S(=O)(=O)Nc2cccc(N(C)S(C)(=O)=O)c2)cc1OC,/,22,/,21
C[C@H](CO)N1C[C@H](C)[C@@H](CN(C)Cc2ccc(C(=O)Nc3ccccc3N)cc2)Oc2c(NC(=O)C3CCOCC3)cccc2C1=O,1,23,/,0
N#Cc1c(NC(=O)Cn2cnc3ccccc3c2=O)sc2c1CCC2,/,14,/,-13
CCn1c(SCC(=O)Nc2cc(C(F)(F)F)cc(C(F)(F)F)c2)nnc1-c1ccncc1,/,39,/,-40

# Bioassay records: PubChem BioAssay, Broad Institute
